Compound activity (PubChem)
PABP polyA inh – PABP-poly(A) binding inhibition; P11940; PABP-poly(A) RNA binding, fluorescence polarization; calls only at 35 µM; hit rate 1% among 290,000; AID 2014;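 also: calls also rest on retests at 20 µM and on dose response follow-up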
Target sequence (P11940 whole entry, looked up): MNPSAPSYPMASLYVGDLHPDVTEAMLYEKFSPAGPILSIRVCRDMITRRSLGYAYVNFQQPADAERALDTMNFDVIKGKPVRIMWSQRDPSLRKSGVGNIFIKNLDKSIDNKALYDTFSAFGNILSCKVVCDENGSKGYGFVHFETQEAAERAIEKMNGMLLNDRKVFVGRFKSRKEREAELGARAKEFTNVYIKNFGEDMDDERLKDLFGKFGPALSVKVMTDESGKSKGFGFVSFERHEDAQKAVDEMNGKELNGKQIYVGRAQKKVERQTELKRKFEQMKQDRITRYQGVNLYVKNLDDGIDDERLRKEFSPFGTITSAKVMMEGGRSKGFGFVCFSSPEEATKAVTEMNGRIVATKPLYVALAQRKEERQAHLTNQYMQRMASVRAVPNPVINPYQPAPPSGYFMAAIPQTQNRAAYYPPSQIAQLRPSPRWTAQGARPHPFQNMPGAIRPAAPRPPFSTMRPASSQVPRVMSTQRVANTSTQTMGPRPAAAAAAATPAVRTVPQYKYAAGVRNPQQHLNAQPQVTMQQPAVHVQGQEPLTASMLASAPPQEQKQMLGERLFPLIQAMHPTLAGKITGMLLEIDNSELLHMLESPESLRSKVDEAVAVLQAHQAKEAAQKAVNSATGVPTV
MEX-5 binding – C. elegans MEX-5 TCR-2 RNA binding activity | MEX-5/FITC-TCR2 RNA binding, fluorescence polarization; hits give low values | activity score (negative = inhibition of binding), % at 10 µM | hit rate 0.38% among 300,000;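 active = inhibition past about -25% in most replicates, and total fluorescence under double the plate's negative control median, limit read from the data; inconclusive = replicates evenly split on the limit, or fluorescence at least double controls; inactive = too little inhibition in most replicates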;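 also: 0% = DMSO and -100% = 5 µM competing unlabeled TCR2 RNA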
EBV gp42 block – blocks Epstein-Barr virus glycoprotein 42 binding; Q1HVG2; Fluorescence polarization binding assay, mP read-out; inhibition, % (tested at 21.74 µM); hit rate 0.42% among 220,000; AID 1085; in the data active = inhibition above about 50%
eIF4H inh – inhibitors of RNA binding by human eIF4H; eIF4H fluorescence polarization binding assay; inhibition, % at 35 µM; hit rate 0.94% among 290,000; AID 2012;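 also: calls also rest on retests at 20 µM and on dose response follow-up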
MLLE-PAM2 inh – inhibitors of microRNA-mediated deadenylation, human PABP1 MLLE binding; GST-MLLE / FITC-PAM2 fluorescence polarization; inhibition, % at 20 µM; P11940; hit rate 0.36% among 360,000; in the data active = inhibition above about 35%, passing the limit was not always enough;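 also: plate controls were DMSO wells with GST-MLLE for no effect and wells lacking GST-MLLE protein for full effect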
Starred values were filed as active, the others as inactive; i = inactive; ? = inconclusive; · = no result given; + = active, no number. The list is not random: actives were taken first. Their share in the collection is about 1.8%. Unless noted, no rule for the calls is given here.

SMILES	PABP polyA inh	MEX-5 binding	EBV gp42 block	eIF4H inh	MLLE-PAM2 inh
CCc1nc2ccc(C(=O)Nc3cccc(NS(C)(=O)=O)c3)cn2c1N(C)C(=O)c1cccc(OC)c1	·	·	·	·	12
O=C(CSc1nccn1Cc1ccccc1)Nc1ccccc1	i	-1	·	-2	-5
N#CC1=C(N)C(C#N)(C#N)C(c2cccnc2)C2CC(c3ccccc3)CC=C12 (stereo not drawn)	+	3	23	?	63
O=C(/C=C/c1ccccc1)NCc1ccco1	i	3	-4	-6	-9
CN(C)S(=O)(=O)n1cc(/C=C(\NC(=O)c2ccccc2F)C(=O)N2CCCCC2)c2ccccc21	·	·	·	·	-8
O=C(Nc1ccccc1N1CCCC1)c1cc2ccccc2o1	i	1	-5	9	41*
COc1ccc(C(=O)NCc2ccc3c(c2)OCO3)cc1	i	-5	2	-4	-10
Nc1cccc2c1C(=O)N(CC(=O)NC13CC4CC(CC(C4)C1)C3)C2=O	i	0	64*	42	3
COC(=O)C1=C(C)NC(=O)/C1=C\c1cc(C)n(-c2ccc(F)cc2)c1C	i	0	2	30	5
COc1cccc(C(=O)Nc2ccc(C3CC3(Cl)Cl)cc2)c1 (stereo not drawn)	i	-1	-8	+	-5
CCCc1cc(=O)[nH]c(SCC(=O)N2CCN(S(=O)(=O)c3ccc(Cl)cc3)CC2)n1	i	-4	-13	56*	10
CCC12OC(=N)C(C#N)(C1C)C(C#N)(C#N)C(c1ccccc1)O2 (stereo not drawn)	+	-10	9	?	20
OCC1OC(n2cnc3c(=S)nc[nH]c32)CC1O (stereo not drawn)	·	·	·	·	36
Nc1c(C(=O)O)sc2nc(-c3ccccc3)c3c(c12)CCCC3	i	1	4	3	-31
COc1ccc(C2CCc3cc4c(cc3C2=NOC(C)=O)OCO4)cc1OC (stereo not drawn)	·	·	·	·	-3
Cc1ccccc1CN1CCN(C(=O)[C@H]2O[C@@H](n3cnc4c(N)ncnc43)[C@H](O)[C@@H]2O)CC1	·	·	·	·	4
Cc1nc(NC(=O)c2ccccc2)sc1-c1csc(Nc2ccc(C(=O)O)cc2)n1	i	-3	71*	88	0
Cc1ccc(C)c(C(O)c2ncc(-c3ccc(Cl)cc3)[nH]2)c1 (stereo not drawn)	·	·	·	·	-5
O=C(O)CCC1C(=O)NC(=O)CC1c1ccccc1 (stereo not drawn)	·	·	·	·	-6
COc1ccc(-c2nnc(CSc3ncnc4sc5c(c34)CCC5)o2)cc1OC	+	·	·	53*	5
CCCc1nc2c3ccccc3ccn2c1CC1CCCCC1	·	·	·	·	1
CCOC(=O)c1sc(=S)n(-c2ccc3c(c2)OCO3)c1N	i	1	-18	1	40*
C=CS(=O)(=O)c1c2cc(OC)ccc2nc2ccc(OC)cc12	·	·	·	·	86
Cc1cccc(C)c1NC(=S)Nc1ccc(Cl)c(Cl)c1	i	2	3	-4	45*
Cn1c(SCC(=O)Nc2ccc3nc(SCC(=O)N4CCCC4)sc3c2)nnc1-c1ccccc1	i	2	83*	80	·
SMILES	PABP polyA inh	MEX-5 binding	EBV gp42 block	eIF4H inh	MLLE-PAM2 inh
O=c1cc(-c2ccc(O)cc2)oc2c(O)c(O)c(O)c(O)c12	+	·	-3	91*	-29
COc1cc(C(O)c2nc(-c3cccc(C#N)c3)cs2)ccc1F (stereo not drawn)	·	·	·	·	-3
Cc1ccc(C(=O)O)cc1-c1ccc(/C=C2\SC(=O)N(CC(=O)Nc3ccccc3)C2=O)o1	i	-19	0	49	-21
COCCCn1c(=NC(C)=O)c(C#N)cc2c(=O)n3cccc(C)c3nc21	+	-3	-10	107*	3
O=C(COc1ccc(/C=N/NC(=O)c2ccccc2O)cc1)Nc1ccccc1	+	1	0	61	9
CCOC(=O)c1ccc(-c2ccc(C=O)o2)cc1	i	-27*	-11	-2	12
O=C1S/C(=C\c2ccc(O)c([N+](=O)[O-])c2)C(=O)N1c1ccccc1Cl	i	-4	4	1	12
COc1cccc(-c2nc(=S)c3c(n2CCCO)CCCC3)c1	i	-1	-10	12	41*
CC(/C=N/n1c(-c2ccncc2)n[nH]c1=S)=C\c1ccco1	+	-1	-23	84*	-3
CC(C)c1ccc(NC(=O)C2(C)Cc3c(-c4ccc(N(C)C)cc4)ccnc3O2)cc1 (stereo not drawn)	·	·	·	·	1
O=[N+]([O-])c1cc2c(cc1C=Nc1ccccc1)OCO2	i	0	-2	33	-78
S=C1NCCNC(=S)NCCOCCOCCN1	i	0	-7	+	-47
Cc1ccc(-n2c(-c3ccco3)nc3nc4ccccc4nc32)cc1F	i	-3	-38	72	-34
COC(=O)CCCC1=CC2=CC(=O)C(C)(OC(=O)c3cccs3)C(=O)C2=CN1c1ccc(OC)cc1 (stereo not drawn)	+	0	-5	59	2
